This is a sample that favours compounds with a hit; in the whole collection about 4.1% have one here.
TIM10 inh = growth inhibitors of isogenic TIM10 control yeast, primary screen, counter-screen for tim10-1 yeast inhibitor project, luminescence, uHTS; S. cerevisiae TIM10 strain growth, BacTiter-Glo luminescence, 24 h; inhibition, % at 10 µM; hit rate 1.4% among 330,000;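 active = inhibition of 40% or more at the single tested concentration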;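 also: wild-type TIM10 isogenic control strain grown at permissive 25 °C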
PfHsp90 set2 = growth inhibition of PfHsp90-expressing yeast, primary screen, antimalarial PfHsp90 inhibitor project, S. cerevisiae, BacTiter-Glo luminescence, single point, set 2; inhibition, % at 9.4 µM; hit rate 0.32% among 310,000; AID 504621, 2011; BacTiter-Glo ATP, 48 h; yeast lacking PDR1 and PDR3 efflux regulators;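 active = every replicate shows inhibition above about 80%, whatever the replicate mean, limit read from the data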;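 also: 0% = DMSO neutral controls and 100% = 20 µM radicicol positive controls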
NALP1 yeast inh = NALP1 inflammasome inhibitors in reconstituted yeast, colorimetric, S. cerevisiae, triplicate retest. S. cerevisiae NALP1/ASC/caspase-1 growth, X-gal OD620, 72 h. inhibition, % at 10 µM. hit rate 0.61% among 280,000. AID 2071, 2009; in the data active = inhibition mostly above about 24%, no sharp cut-off; inactive = mostly below about 32%
NLRP3 yeast inh = NALP3 inflammasome inhibitors in reconstituted yeast, primary screen, luminescence, uHTS. inhibition, % at 10 µM. hit rate 0.39% among 330,000. AID 2825, 2010. Yeast reconstituted NLRP3/ASC/caspase-1, beta-gal luminescence, 24 h;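 active = inhibition of 50% or more; inactive = inhibition below 50%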;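 also: plate controls were induced DMSO wells for no effect and uninduced yeast grown without galactose for full effect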
tim10-1 inh = growth inhibitors of tim10-1 mutant yeast, primary screen, luminescence, uHTS; S. cerevisiae tim10-1 ts strain growth, BacTiter-Glo, 24 h; hit rate 2.2% among 330,000; inhibition, % at 20 µM;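 active = inhibition of at least 40%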;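 also: mutant grown at 25 °C; 0% = DMSO wells with yeast and 100% = wells holding no yeast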
tim23-1 inh = growth inhibitors of tim23-1 mutant yeast, primary screen, luminescence, uHTS; S. cerevisiae tim23-1 growth, BacTiter-Glo luminescence, 24 h; inhibition, % at 20 µM; hit rate 1.3% among 330,000;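 active = growth inhibition of the mutant yeast at or above 50%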;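 also: temperature-sensitive mutant grown at 25 °C; plate controls were DMSO-treated mutant yeast for no effect and medium wells lacking yeast for full effect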
tim10-1 conf = growth inhibitors of tim10-1 mutant yeast, confirmation, single concentration, luminescence, S. cerevisiae | shares compounds with tim10-1 inh | S. cerevisiae tim10-1 ts strain growth, BacTiter-Glo, 24 h | inhibition, % at 20 µM | hit rate 56% among 7,400 | AID 463213, 2010;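 active = inhibition of yeast growth at or above a set limit in either of two repeat tests at 20 µM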;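 also: tim10-1 mutant grown at permissive 25 °C to find synthetic lethal compounds; 0% = DMSO yeast wells and 100% = medium wells without yeast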
TIM10 conf = growth inhibitors of wild-type TIM10 yeast, confirmation, counter-screen for tim10-1 synthetic lethality project, single concentration, luminescence, S. cerevisiae; AID 463215, 2010; hit rate 63% among 4,600; shares compounds with TIM10 inh; inhibition, % at 10 µM; S. cerevisiae tim10 strain growth, BacTiter-Glo luminescence, 24 h;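 active = inhibition of yeast growth at or above a set limit in either of two replicates at 10 µM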;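 also: this counterscreen used the strain with wild-type TIM10; 0% = yeast with DMSO and 100% = medium wells lacking yeast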
tim23-1 confirm = tim23-1 mutant yeast growth inhibitors, confirmation, luminescence, single concentration. shares compounds with tim23-1 inh. inhibition, % at 20 µM. hit rate 83% among 4,400. S. cerevisiae tim23-1 growth, BacTiter-Glo luminescence, 24 h;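 active = inhibition above about 39% in either of two replicate wells at 20 µM, limit read from the data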;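 also: temperature-sensitive tim23-1 mutant grown at 25 °C; 0% = DMSO wells with yeast and 100% = medium wells without yeast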
Starred values were filed as active, the others as inactive; · = no result given; + = active, no number.

SMILES | TIM10 inh | PfHsp90 set2 | NALP1 yeast inh | NLRP3 yeast inh | tim10-1 inh | tim23-1 inh | tim10-1 conf | TIM10 conf | tim23-1 confirm
O=c1cc(-c2ccccc2)cc(-c2ccccc2)n1O | 17 | + | · | 5 | 47* | 80* | 28 | · | 68*
COc1ccc(/C=N/Nc2cc(N3CCCC3)nc(N3CCCC3)n2)cc1 | 27 | 5 | 19 | 14 | 45* | 68* | 18 | · | 44*
CC12C=CC(=O)C=C1CCC1C2C(O)CC2(C)C1CCC2(O)C(=O)CO (centres undefined) | · | -16 | · | · | · | · | · | · | ·
FC(F)(F)c1ccccc1/C=N/n1c(C2CCCCC2)n[nH]c1=S | 33 | -196 | -8 | 9 | 48* | 51* | 33* | · | 51*
Nc1nc(N)c2cc(Sc3ccc4ccccc4c3)ccc2n1 | 17 | · | 9 | 31 | 89* | 59* | 84* | · | 68*
CC(=O)n1cc(N(C(=O)CCl)c2ccc(Cl)cc2)c2ccccc21 | 34 | · | 7 | 26 | 48* | 64* | 46* | · | 41*
CN1CCN(C2=Cc3cc(Cl)ccc3Sc3cc(F)ccc32)CC1 | -15 | -5 | 19 | 24 | 57* | 78* | 40* | · | 67*
Cn1nnnc1N=N/C(=N/Nc1ccccc1)c1ccccc1 | 69* | 97* | 13 | 44 | 55* | 75* | 26 | 70* | 60*
O=Cc1cc2ccccc2nc1SCc1ccc(Cl)cc1 | 50* | · | -12 | 14 | 64* | 78* | 55* | 63* | 64*
CN(CC(=O)Nc1ccccc1C(F)(F)F)C(=O)C1CC1 | 4 | 2 | · | 10 | 9 | 12 | · | · | ·
COc1ccc(C(=O)Nc2ccccc2C(=O)N/N=C/c2ccncc2)cc1OC | 33 | 34 | 8 | 3 | 43* | 61* | 55* | · | 53*
Cc1cc(Cl)ccc1OCC(=O)Nc1nc(-c2cccnc2)cs1 | -4 | -35 | -10 | 5 | -8 | -10 | · | · | ·
O=C1c2ccccc2-c2n[nH]c3cccc1c23 | 33 | -26 | · | 46 | 59* | 67* | 25 | · | 67*
COc1cccc(-c2nnc3sc(-c4ccc(C)cc4)nn23)c1 | 2 | · | 12 | 29 | -1 | 27 | · | · | ·
O=C(/C(=C/c1ccc(Cl)cc1)c1nc2ccccc2[nH]1)c1cccs1 | 70* | · | 16 | 50 | 56* | 51* | 39* | 71* | -31
Cc1ccc(OCC(=O)NCCNC(=O)c2ccco2)cc1C | -14 | 4 | -15 | 1 | 0 | 3 | · | · | ·
CCN(CC)C(=S)SSC(=S)N(CC)CC | 50* | 107* | 102* | 31 | 88* | 64* | 99* | 100* | 99*
Cc1c(Br)c([N+](=O)[O-])nn1CC(=O)N1CCc2ccccc21 | -6 | 20 | 15 | 16 | 1 | -5 | · | · | ·
CCOC(=O)c1sc(=NC(=O)c2c(F)cccc2F)n(C)c1C | 47* | 24 | -6 | 41 | 43* | 56* | -20 | 46* | 76*
CCOC(=O)N1c2ccccc2Sc2ccccc21 | -9 | · | -16 | 21 | 3 | -37 | · | · | ·
N=c1n(CCN2CCCCC2)c2ccccc2n1CC(O)c1cccc(Br)c1 (centres undefined) | -3 | 5 | 10 | 18 | -5 | -25 | · | · | ·
